# Unmarked numbers belong to inactive results. Inconclusive results are not listed. A call without a number means that no potency is given here. Active and inactive are the calls of the source. Unless noted, the call rests on the fitted dose curve; in most records, active means well fitted curve in the direction sought with a large enough effect in the repeat runs; inconclusive means weak or mixed curves; inactive means no such curve, though single readings can be large; an effect the other way counts as inactive or inconclusive.
# Experiments:
# [1] = qHTS assay to identify small molecule agonists of the hypoxia (HIF-1) signaling pathway - cell viability counter screen (AID 1224844; calls by dose curve; further: nearly all actives have a fitted effect of over 50% in size)
# How it was run: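 In this counter screen, HRE-bla ME-180 cell viability after 17 hrs of compound exposure at 37C was read by CellTiter-Glo luminescence, multiplexed with the beta-lactamase reporter measurement.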
# [2] = qHTS assay to identify small molecule agonists of H2AX (AID 1224845; active means well fitted activation curve with a large enough effect in the signal ratio in the repeat runs, not every such curve was filed as active; the % refers to the signal ratio)
# How it was run: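 Phospho-H2AX Ser139 measured by HTRF (ex 320 nm; em 665 and 620 nm) after 24 hr antibody incubation. Compounds, 15 concentrations, 0.76% DMSO, were applied to CHO-K1 cells for 3hr at 37C before lysis.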
# [3] = qHTS assay to identify small molecule agonists of the hypoxia (HIF-1) signaling pathway (AID 1224846; active means well fitted activation curve with a large enough effect in the signal ratio in the repeat runs, not every such curve was filed as active; the % refers to the signal ratio)
# How it was run: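 ME-180 HRE-bla reporter cells; compounds in DMSO, 17 h at 37C; read-out beta-lactamase via CCF4-AM FRET.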
# [4] = qHTS assay to identify small molecule agonists of H2AX - cell viability counter screen (AID 1224847; calls by dose curve; further: top concentration of the series differs between compounds; nearly all actives have a fitted effect of over 30% in size)
# How it was run: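 We seed wild-type CHO-K1 cells overnight, treat them for 3 hr at 37C with compounds in 15-concentration series, and quantify remaining viability by CellTiter-Glo luminescence.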
# [5] = qHTS RealTime-Glo MT Cell Viability Assay in HepG2 cells - 24 hour (AID 1224867); further: nearly all actives have a fitted effect of over 50% in size
# How it was run: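 HepG2 cells (600/well) were dispensed with RealTime-Glo reagents, incubated 5 h at 37 °C, then treated with compounds in DMSO for up to 40 h. Nonlytic NanoLuc luminescence reflecting viable cells was read at each stated time point.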
# [6] = qHTS RealTime-Glo MT Cell Viability Assay in HEK293 cells - 32 hour (AID 1224868); further: nearly all actives have a fitted effect of over 50% in size; further: potency means the concentration at half of the fitted maximal effect
# How it was run: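 HEK293 cells seeded with NanoLuc/prosubstrate reagent, rested 5 h at 37 C, then dosed and kept at 37 C up to 40 h. Nonlytic real-time luminescence from viable cells read at 0, 8, 16, 24, 32 and 40 h.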
# [7] = A CellTox Green Cytotoxicity Assay to monitor cytotoxicity in HEK293 cells - 0 hour (AID 1224869); further: nearly all actives have a fitted effect of over 50% in size
# How it was run: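 Real-time, in one plate: 600 HEK293 cells/well with dead-cell DNA dye, pinned compound after 5 h, 37 C incubation over 40 h; viable cells give no appreciable fluorescence.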
# [8] = qHTS RealTime-Glo MT Cell Viability Assay in HepG2 cells - 40 hour (AID 1224870); further: nearly all actives have a fitted effect of over 50% in size
# How it was run: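 Real-time viability: cells seeded at 600 per well together with NanoLuc and cell-permeant prosubstrate, compounds added after 5 h incubation. Luminescence tracked at 0, 8, 16, 24, 32 and 40 h of exposure.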
# [9] = qHTS assay to identify small molecule agonists of the estrogen related receptor (ERR) signaling pathway from Tox21 library (AID 1224849; calls by dose curve; further: nearly all actives have a fitted effect of over 15% in size); conditions: ERR reporter cell line, ONE-Glo luciferase, 18 h; at 92.4 µM (top of the series) unless noted
# How it was run: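 Luciferase activity in ERR pathway reporter cells served as the agonist readout; exposure lasted 18 h at 37 C, with ONE-Glo detection after 30 min at room temperature.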
SMILES,Potency [1],Potency [2],outcome [3],Potency [4],Potency [5],Potency [6],Potency [7],Potency [8],"activity change, positive = activation [9] [%]"
CCSC(=O)N(CC)C1CCCCC1,inactive,inactive,inactive,inactive,inactive,inactive,inactive,inactive,
Nc1ccccc1Cl,inactive,inactive,inactive,inactive,inactive,inactive,inactive,inactive,
CC(CCc1ccccc1)NC(C)C(O)c1ccc(O)cc1 (stereo not given),inactive,inactive,inactive,inactive,inactive,inactive,inactive,,
OC(c1ccc(F)cc1)(c1cncnc1)c1ccccc1Cl (stereo not given),inactive,inactive,inactive,inactive,inactive,inactive,inactive,inactive,
NC1=NC(=O)C(c2ccccc2)O1 (stereo not given),inactive,inactive,inactive,inactive,inactive,inactive,inactive,inactive,
O=C(NCO)NCO,inactive,inactive,inactive,inactive,inactive,inactive,inactive,inactive,
CCC(=O)c1ccccc1,inactive,inactive,inactive,inactive,inactive,inactive,inactive,,
OCCSCSCCO,inactive,inactive,inactive,inactive,inactive,inactive,inactive,,
COc1cccc(C(=O)NN(C(=O)c2cc(C)cc(C)c2)C(C)(C)C)c1C,inactive,inactive,inactive,inactive,,inactive,inactive,,-24.8
O=C(O)C(Br)CBr (stereo not given),inactive,inactive,inactive,inactive,inactive,inactive,inactive,inactive,
O=C1OC(c2ccc(O)c(S(=O)(=O)O)c2)(c2ccc(O)c(S(=O)(=O)O)c2)c2c(Br)c(Br)c(Br)c(Br)c21,inactive,inactive,inactive,inactive,inactive,inactive,inactive,inactive,
CN/C(=N\[N+](=O)[O-])NCC1CCOC1 (stereo not given),inactive,inactive,inactive,inactive,inactive,inactive,inactive,inactive,
CCN(CC)C(C)C(=O)c1ccccc1 (stereo not given),inactive,inactive,inactive,inactive,inactive,inactive,inactive,inactive,
CCOP(=S)(OCC)Oc1cc(-c2ccccc2)on1,inactive,inactive,inactive,inactive,inactive,inactive,inactive,,
ClCC(Cl)(Cl)Cl,inactive,inactive,inactive,inactive,inactive,inactive,inactive,inactive,
CCCSC(=O)Cl,inactive,inactive,inactive,inactive,inactive,inactive,inactive,inactive,
CCN(Cc1ccc(Cl)nc1)/C(=C/[N+](=O)[O-])NC,inactive,inactive,inactive,inactive,inactive,inactive,inactive,,
N#CCCC#N,inactive,inactive,inactive,inactive,inactive,inactive,inactive,inactive,
CC(N)=S,inactive,inactive,inactive,inactive,inactive,inactive,inactive,inactive,
COC(=O)c1ccccc1S(=O)(=O)NC(=O)Nc1nc(C)cc(C)n1,inactive,inactive,inactive,inactive,inactive,inactive,inactive,,
COc1ncc(F)c2nc(S(=O)(=O)Nc3c(F)cccc3F)nn12,inactive,inactive,inactive,inactive,inactive,inactive,inactive,inactive,
Cc1coc2c1CCC(C)C2 (stereo not given),inactive,inactive,inactive,inactive,inactive,inactive,inactive,inactive,
ClC(Cl)Br,inactive,inactive,inactive,inactive,inactive,inactive,inactive,inactive,
CCCSP(=O)(OCC)Oc1ccc(Br)cc1Cl (stereo not given),inactive,inactive,inactive,inactive,inactive,inactive,inactive,inactive,
CN1CCC(N(Cc2ccccc2)c2ccccc2)CC1,inactive,inactive,inactive,inactive,inactive,inactive,inactive,inactive,
CCCCc1ccc(O)cc1,inactive,inactive,inactive,inactive,inactive,19.5 µM (active),inactive,inactive,
BrCCCCCCBr,inactive,inactive,inactive,inactive,inactive,inactive,inactive,,
CC1(C)CON(Cc2ccccc2Cl)C1=O,inactive,inactive,inactive,inactive,inactive,inactive,inactive,,

# Source: PubChem BioAssay (Tox21)
